Assay results taken from PubChem BioAssay AID1159580 (chemical genetic matrix, 2015).
“And” between values parts separate entries of the source, which are not always exact repeats. Equal values may be shown once. Out of some 5,500 compounds screened, about 2,000 (36%) were called active. Another 18% or so got no clear call; they are omitted. No stated cut-off is given here; in the data, active means normalized growth mostly below about 0.91 (no sharp cut-off); inconclusive means no clear call, values can overlap the other calls; inactive means mostly above about 0.92. The list shows a part of the results.

Assay: chemical genetic growth profiling, strain panel (AID 1159580);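 further: tested at 20 µM; growth read once vehicle control cultures reached saturation at 30 °C; 1 = growth at the plate median or of vehicle wells; lower values mean less growth of the strain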
Conditions: S. cerevisiae deletion strains, growth OD

Measured: normalized growth

Cc1cc(=O)[nH]c(=S)[nH]1
inactive: locus YAL013W, strain DEP1, active compounds read low 1.01 | locus YAL021C, strain ccr4, active compounds read low 0.956 | locus YAL026C, strain drs2, active compounds read low 0.974 | locus YAL030W, strain snc1, active compounds read low 0.98 | locus YBL061C, strain skt5, active compounds read low 0.987 | locus YBR009C, strain hhf1, active compounds read low 0.954 | locus YBR021W, strain FUR4, active compounds read low 0.986 | locus YBR023C, strain chs3, active compounds read low 0.977 | locus YBR171W, strain sec66, active compounds read low 0.987 | locus YBR229C, strain ROT2, active compounds read low 1.01 | locus YBR231C, strain swc5, active compounds read low 0.989 | locus YBR279W, strain paf1, active compounds read low 0.973 | locus YCL011C, strain gbp2, active compounds read low 0.964 | locus YCL016C, strain dcc1, active compounds read low 0.96 | locus YCL029C, strain bik1, active compounds read low 1.02 | locus YCL061C, strain MRC1, active compounds read low 0.926 | locus YCL069W, strain vba3, active compounds read low 0.97 | locus YCR088W, strain abp1, active compounds read low 0.978 | locus YDL005C, strain med2, active compounds read low 0.97 | locus YDL035C, strain GPR1, active compounds read low 0.993 | locus YDL040C, strain nat1, active compounds read low 0.977 | locus YDL074C, strain BRE1, active compounds read low 1.03 | locus YDL101C, strain DUN1, active compounds read low 1.03 | locus YDL134C, strain PPH21, active compounds read low 1 | locus YDL185W, strain tfp1, active compounds read low 1.02 | locus YDL192W, strain arf1, active compounds read low 1 | locus YDR001C, strain nth1, active compounds read low 0.972 | locus YDR069C, strain doa4, active compounds read low 0.982 | locus YDR101C, strain arx1, active compounds read low 0.998 | locus YDR137W, strain rgp1, active compounds read low 0.958 | locus YDR150W, strain NUM1, active compounds read low 1.01 | locus YDR159W, strain sac3, active compounds read low 0.937 | locus YDR162C, strain NBP2, active compounds read low 1.01 | locus YDR195W, strain ref2 0.948 | locus YDR297W, strain sur2, active compounds read low 0.963 | locus YDR318W, strain mcm21, active compounds read low 1.03 | locus YDR334W, strain swr1, active compounds read low 0.973 | locus YDR335W, strain msn5, active compounds read low 0.968 | locus YDR388W, active compounds read low 1.01 | locus YDR392W, strain spt3, active compounds read low 0.929 | locus YDR502C, strain sam2, active compounds read low 0.999 | locus YEL003W, strain gim4, active compounds read low 0.965 | locus YEL037C, strain rad23, active compounds read low 0.98 | locus YEL061C, strain CIN8 (second series), active compounds read low 0.973 | locus YEL061C, strain CIN8, active compounds read low 1 | locus YER015W, strain faa2, active compounds read low 0.989 | locus YER016W, strain bim1, active compounds read low 0.938 | locus YER110C, active compounds read low 1.01 | locus YER111C, strain swi4, active compounds read low 0.976 | locus YER155C, strain BEM2 (second series), active compounds read low 1.01 | locus YER155C, strain BEM2, active compounds read low 1.01 | locus YER167W, strain BCK2, active compounds read low 0.996 | locus YFR010W, strain ubp6, active compounds read low 0.97 | locus YGL078C, strain dbp3, active compounds read low 0.991 | locus YGL086W, strain mad1, active compounds read low 1 | locus YGL167C, strain pmr1, active compounds read low 0.968 | locus YGL173C, strain kem1, active compounds read low 0.968 | locus YGL227W, strain vid30, active compounds read low 0.986 | locus YGL240W, strain doc1, active compounds read low 0.988 | locus YGL248W, strain PDE1, active compounds read low 1.01 | locus YGL253W, strain hxk2, active compounds read low 0.949 | locus YGR078C, strain PAC10, active compounds read low 1.02 | locus YGR135W, strain pre9, active compounds read low 1 | locus YGR229C, strain SMI1, active compounds read low 1.01 | locus YGR252W, strain gcn5, active compounds read low 0.978 | locus YHR013C, strain ard1, active compounds read low 0.914 | locus YHR027C, strain rpn1, active compounds read low 0.965 | locus YHR030C, strain SLT2, active compounds read low 1.01 and 1.08 | locus YHR079C, strain IRE1 (second series), active compounds read low 1.01 | locus YHR079C, strain IRE1, active compounds read low 1.05 | locus YHR094C, strain hxt1, active compounds read low 1.01 | locus YHR129C, strain ARP1, active compounds read low 1.02 | locus YHR142W, strain chs7, active compounds read low 0.952 | locus YHR200W, strain rpn10, active compounds read low 1 | locus YIL066C, strain RNR3, active compounds read low 1.01 | locus YIL073C, strain SPO22, active compounds read low 1.04 | locus YIL125W, strain kgd1, active compounds read low 1 | locus YIR030C, strain dcg1, active compounds read low 1 | locus YJL092W, strain hpr5, active compounds read low 0.987 | locus YJL095W, strain BCK1 (second series), active compounds read low 0.978 | locus YJL095W, strain BCK1, active compounds read low 1.04 | locus YJL115W, strain asf1, active compounds read low 0.97 | locus YJL129C, strain trk1, active compounds read low 0.971 | locus YJL134W, strain LCB3, active compounds read low 1.01 | locus YJL154C, strain vps35, active compounds read low 0.972 | locus YJL164C, strain tpk1, active compounds read low 0.947 | locus YJL166W, strain qcr8, active compounds read low 0.976 | locus YJL168C, strain set2, active compounds read low 1.01 | locus YJL187C, strain SWE1 (second series), active compounds read low 1.03 | locus YJL187C, strain SWE1, active compounds read low 0.976 | locus YJR043C, strain POL32, active compounds read low 1.02 | locus YJR066W, strain TOR1, active compounds read low 0.996
